# Assays:
# Assay in all cases: universal protein binding microarray (PBM); transcription factors of Arabidopsis thaliana; high values mean tight binding
# GST-ANAC055(1-171) = target: T1, GST-ANAC055(1-171) (Arabidopsis thaliana, UniProt Q9LDY8 1-171); settings: protein: recombinant; tags: GST; chain copies: 2; dsDNA, one strand shown
# T1 sequence: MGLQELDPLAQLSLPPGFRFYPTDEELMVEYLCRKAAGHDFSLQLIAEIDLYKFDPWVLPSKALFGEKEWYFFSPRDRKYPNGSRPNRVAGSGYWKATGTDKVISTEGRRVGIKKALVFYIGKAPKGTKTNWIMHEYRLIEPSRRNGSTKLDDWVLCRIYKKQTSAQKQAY
# How it was run: (§1)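 GST-tagged proteins (NAC-domain, full-length or DNA-binding-domain) were induced in cells, with zinc acetate supplied for zinc-finger proteins, then purified on glutathione–Sepharose 4B. Each was tested in duplicate at 200 to 500 nM final on custom all-10-mer Agilent 4 × 180K arrays rendered double-stranded by primer extension. The binding value is the normalised enrichment score (E-score) across gapped and ungapped 8-mers.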
# [1] = target: T2, GST-ANAC092(1-285) full length (Arabidopsis thaliana, UniProt Q9FKA0 1-285); settings: protein: recombinant; tags: GST; chain copies: 2; dsDNA, one strand shown
# T2 sequence: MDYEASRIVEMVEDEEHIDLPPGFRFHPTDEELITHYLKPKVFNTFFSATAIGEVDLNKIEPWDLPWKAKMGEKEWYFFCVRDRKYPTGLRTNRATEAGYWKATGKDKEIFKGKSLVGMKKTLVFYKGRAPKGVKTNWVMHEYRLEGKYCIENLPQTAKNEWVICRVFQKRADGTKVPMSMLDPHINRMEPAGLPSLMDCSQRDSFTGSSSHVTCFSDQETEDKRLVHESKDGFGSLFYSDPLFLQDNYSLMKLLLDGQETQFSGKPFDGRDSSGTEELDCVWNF
# How it was run: as §1
# GST-SND1(1-203) = target: T3, GST-SND1(1-203) (Arabidopsis thaliana, UniProt Q9LPI7 1-203); settings: protein: recombinant; tags: GST; chain copies: 2; dsDNA, one strand shown
# T3 sequence: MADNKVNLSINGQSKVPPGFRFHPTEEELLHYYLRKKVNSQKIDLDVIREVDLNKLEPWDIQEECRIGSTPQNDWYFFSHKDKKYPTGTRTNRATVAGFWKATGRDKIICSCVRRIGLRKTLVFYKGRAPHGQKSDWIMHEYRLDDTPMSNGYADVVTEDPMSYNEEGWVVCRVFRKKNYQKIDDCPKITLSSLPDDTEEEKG
# How it was run: as §1
# GST-VND3 NAC domain = target: T4, GST-VND3 NAC domain (Arabidopsis thaliana, UniProt Q9FH59 12-162); settings: protein: recombinant; tags: GST; chain copies: 2; dsDNA, one strand shown
# T4 sequence: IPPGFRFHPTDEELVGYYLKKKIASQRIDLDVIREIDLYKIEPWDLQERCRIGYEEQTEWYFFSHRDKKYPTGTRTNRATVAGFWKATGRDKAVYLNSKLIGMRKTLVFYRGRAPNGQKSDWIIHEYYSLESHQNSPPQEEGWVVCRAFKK
# How it was run: as §1
# GST-VND7 NAC domain = target: T5, GST-VND7 NAC domain (Arabidopsis thaliana, UniProt Q9C8W9 9-158); settings: protein: recombinant; tags: GST; chain copies: 2; dsDNA, one strand shown
# T5 sequence: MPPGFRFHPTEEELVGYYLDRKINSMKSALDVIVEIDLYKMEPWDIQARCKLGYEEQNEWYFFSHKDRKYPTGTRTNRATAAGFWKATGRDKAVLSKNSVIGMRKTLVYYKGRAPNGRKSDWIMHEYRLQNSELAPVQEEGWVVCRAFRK
# How it was run: as §1
# GST-WRKY1(266-371) = GST-WRKY1(266-371) (Arabidopsis thaliana, UniProt Q9SI37 266-371); settings: protein: recombinant; tags: GST; dsDNA, one strand shown
# How it was run: as §1
# GST-ANAC092(1-176) = target: T6, GST-ANAC092(1-176) (Arabidopsis thaliana, UniProt Q9FKA0 1-176); settings: protein: recombinant; tags: GST; chain copies: 2; dsDNA, one strand shown
# T6 sequence: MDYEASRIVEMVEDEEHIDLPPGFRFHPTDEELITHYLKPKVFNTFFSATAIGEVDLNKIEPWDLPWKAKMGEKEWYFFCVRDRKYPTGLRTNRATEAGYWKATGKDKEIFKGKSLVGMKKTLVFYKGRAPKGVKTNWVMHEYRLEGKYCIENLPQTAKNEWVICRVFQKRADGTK
# How it was run: as §1
# GST-ANAC019 NAC domain = target: T7, GST-ANAC019 NAC domain (Arabidopsis thaliana, UniProt Q9C932 14-162); settings: protein: recombinant; tags: GST; chain copies: 2; dsDNA, one strand shown
# T7 sequence: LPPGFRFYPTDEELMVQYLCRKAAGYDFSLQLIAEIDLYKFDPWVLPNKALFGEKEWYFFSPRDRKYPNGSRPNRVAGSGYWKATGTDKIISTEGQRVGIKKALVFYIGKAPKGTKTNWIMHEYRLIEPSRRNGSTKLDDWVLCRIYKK
# How it was run: as §1
# GST-ATAF1 NAC domain = target: T8, GST-ATAF1 NAC domain (Arabidopsis thaliana, UniProt Q39013 7-158); settings: protein: recombinant; tags: GST; chain copies: 2; dsDNA, one strand shown
# T8 sequence: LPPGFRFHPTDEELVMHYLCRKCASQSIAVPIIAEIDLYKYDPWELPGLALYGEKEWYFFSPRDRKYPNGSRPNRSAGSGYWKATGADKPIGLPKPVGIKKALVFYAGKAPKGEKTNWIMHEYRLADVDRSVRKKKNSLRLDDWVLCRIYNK
# How it was run: as §1
# GST-NAP(1-166) = target: T9, GST-NAP(1-166) (Arabidopsis thaliana, UniProt O49255 1-166); settings: protein: recombinant; tags: GST; chain copies: 2; dsDNA, one strand shown
# T9 sequence: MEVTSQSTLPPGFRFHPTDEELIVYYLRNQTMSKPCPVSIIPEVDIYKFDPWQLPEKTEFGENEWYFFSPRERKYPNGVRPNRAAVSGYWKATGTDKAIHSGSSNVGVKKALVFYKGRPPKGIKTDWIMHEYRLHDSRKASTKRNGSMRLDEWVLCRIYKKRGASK
# How it was run: as §1
# GST-NST2(1-184) = target: T10, GST-NST2(1-184) (Arabidopsis thaliana, UniProt Q9M274 1-184); settings: protein: recombinant; tags: GST; chain copies: 2; dsDNA, one strand shown
# T10 sequence: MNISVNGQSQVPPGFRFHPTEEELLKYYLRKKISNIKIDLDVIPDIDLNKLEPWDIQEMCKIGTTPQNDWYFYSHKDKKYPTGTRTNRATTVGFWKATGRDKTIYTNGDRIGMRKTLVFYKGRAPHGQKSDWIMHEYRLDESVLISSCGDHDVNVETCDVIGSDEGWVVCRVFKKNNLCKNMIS
# How it was run: as §1
# GST-NTL8 NAC domain = target: T11, GST-NTL8 NAC domain (Arabidopsis thaliana, UniProt Q9XIN7 14-156); settings: protein: recombinant; tags: GST; chain copies: 2; dsDNA, one strand shown
# T11 sequence: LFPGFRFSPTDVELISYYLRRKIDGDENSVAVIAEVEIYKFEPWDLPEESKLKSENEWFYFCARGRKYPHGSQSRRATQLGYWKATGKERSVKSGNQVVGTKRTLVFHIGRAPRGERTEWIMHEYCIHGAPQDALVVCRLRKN
# How it was run: as §1
# GST-NTL6(1-168) = GST-NTL6(1-168) (Arabidopsis thaliana, UniProt Q9SCK6 1-168); settings: protein: recombinant; tags: GST; chain copies: 2; dsDNA, one strand shown
# How it was run: as §1
# Sequence of GST-NTL6(1-168) (Q9SCK6 1-168): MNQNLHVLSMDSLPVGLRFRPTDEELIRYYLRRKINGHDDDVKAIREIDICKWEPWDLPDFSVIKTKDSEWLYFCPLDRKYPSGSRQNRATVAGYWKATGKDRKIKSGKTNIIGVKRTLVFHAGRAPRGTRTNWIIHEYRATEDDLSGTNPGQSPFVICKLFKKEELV
# Sequence of GST-WRKY1(266-371) (Q9SI37 266-371): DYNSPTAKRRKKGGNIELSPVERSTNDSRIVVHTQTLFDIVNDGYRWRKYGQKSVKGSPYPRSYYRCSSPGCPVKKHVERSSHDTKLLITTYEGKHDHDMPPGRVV
Sequence,binding signal (GST-ANAC055(1-171)),binding signal [1],binding signal (GST-SND1(1-203)),binding signal (GST-VND3 NAC domain),binding signal (GST-VND7 NAC domain),binding signal (GST-WRKY1(266-371)),binding signal (GST-ANAC092(1-176)),binding signal (GST-ANAC019 NAC domain),binding signal (GST-ATAF1 NAC domain),binding signal (GST-NAP(1-166)),binding signal (GST-NST2(1-184)),binding signal (GST-NTL8 NAC domain),binding signal (GST-NTL6(1-168))
CAAAGTCA,0.0622 E-score,0.0505 E-score,0.0515 E-score,0.0817 E-score,0.0536 E-score,0.454 E-score,,,,,,,
GATTGACC,0.0576 E-score,0.14 E-score,0.0705 E-score,0.138 E-score,0.059 E-score,0.479 E-score,0.141 E-score,,,,,,
ACGCAATA,0.212 E-score,0.447 E-score,0.419 E-score,0.312 E-score,0.288 E-score,0.0639 E-score,0.444 E-score,0.233 E-score,0.166 E-score,0.301 E-score,0.288 E-score,0.0551 E-score,
ACACGGAA,0.481 E-score,0.458 E-score,0.057 E-score,0.467 E-score,0.479 E-score,,0.464 E-score,0.486 E-score,0.376 E-score,0.45 E-score,0.328 E-score,,0.0747 E-score
CTTGCGTA,0.306 E-score,0.474 E-score,0.479 E-score,0.416 E-score,0.394 E-score,0.0686 E-score,0.471 E-score,0.382 E-score,0.317 E-score,0.386 E-score,0.332 E-score,0.0618 E-score,
ATTGCGTG,0.452 E-score,0.494 E-score,0.471 E-score,0.441 E-score,0.46 E-score,0.0947 E-score,0.494 E-score,0.466 E-score,0.355 E-score,0.458 E-score,0.459 E-score,0.188 E-score,
GTTCCGTA,0.448 E-score,0.373 E-score,0.377 E-score,0.375 E-score,0.439 E-score,0.0936 E-score,0.351 E-score,0.43 E-score,0.438 E-score,0.455 E-score,0.179 E-score,,
CGTGCACG,0.424 E-score,0.418 E-score,0.0947 E-score,0.426 E-score,0.391 E-score,0.0812 E-score,0.354 E-score,0.464 E-score,0.304 E-score,0.378 E-score,0.221 E-score,0.0868 E-score,
AATAGCGT,0.138 E-score,0.412 E-score,0.383 E-score,0.119 E-score,0.191 E-score,0.0558 E-score,0.39 E-score,,0.114 E-score,0.121 E-score,0.261 E-score,,
AGACACGC,0.0867 E-score,0.42 E-score,0.215 E-score,0.0792 E-score,0.165 E-score,0.084 E-score,0.364 E-score,0.0909 E-score,0.165 E-score,0.0846 E-score,0.107 E-score,0.0629 E-score,
AACACGCT,0.236 E-score,0.431 E-score,0.227 E-score,0.0943 E-score,0.142 E-score,,0.416 E-score,0.185 E-score,0.174 E-score,0.2 E-score,0.3 E-score,,0.134 E-score
ACACTCAA,0.174 E-score,0.448 E-score,0.264 E-score,0.092 E-score,0.185 E-score,0.133 E-score,0.425 E-score,0.116 E-score,0.17 E-score,0.07 E-score,0.184 E-score,0.0774 E-score,
ATACGTAT,0.379 E-score,0.37 E-score,0.211 E-score,0.347 E-score,0.293 E-score,,0.156 E-score,0.281 E-score,0.231 E-score,0.445 E-score,0.186 E-score,,0.12 E-score
TGACGTAA,0.364 E-score,0.441 E-score,0.482 E-score,0.406 E-score,0.392 E-score,0.178 E-score,0.449 E-score,0.368 E-score,0.407 E-score,0.389 E-score,0.385 E-score,0.0784 E-score,
AACTTGAC,0.105 E-score,0.088 E-score,0.136 E-score,0.152 E-score,0.0683 E-score,0.425 E-score,0.0775 E-score,,0.0699 E-score,,0.173 E-score,,

# Source: PMC4081100, “A DNA-binding-site landscape and regulatory network analysis for NAC transcription factors in Arabidopsis thaliana”
